Screening results as filed in PubChem.
HT1080NT lethal = kills 2HG-producing HT-1080-NT fibrosarcoma cells | HT-1080-NT fibrosarcoma viability, CellTiter-Glo ATP luminescence, 48 h | 360,000 compounds, 1.6% hits | Potency, µM (doses to about 46.1 µM), hits mostly cytotoxic | AID 686970;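 also: NT is the 2HG producing partner of a matched IDH1 knockdown line; nearly all actives have a fitted effect of over 55% in size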
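Luminescent CellTiter-Glo readout after 48 hours of compound exposure at 37 degrees C defined viability of HT-1080-NT cells. Activity was normalized to DMSO wells and cell-free media wells; concentration-response curves were fitted and assigned curve classes.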
12-LOX inh = blocks human arachidonate 12S-lipoxygenase; Potency, µM (doses to about 108 µM), usual class: inhibitors; 580,000 compounds, 1.1% hits; P18054; purified 12hLO, xylenol orange hydroperoxide absorbance
Target sequence (P18054 whole entry, looked up): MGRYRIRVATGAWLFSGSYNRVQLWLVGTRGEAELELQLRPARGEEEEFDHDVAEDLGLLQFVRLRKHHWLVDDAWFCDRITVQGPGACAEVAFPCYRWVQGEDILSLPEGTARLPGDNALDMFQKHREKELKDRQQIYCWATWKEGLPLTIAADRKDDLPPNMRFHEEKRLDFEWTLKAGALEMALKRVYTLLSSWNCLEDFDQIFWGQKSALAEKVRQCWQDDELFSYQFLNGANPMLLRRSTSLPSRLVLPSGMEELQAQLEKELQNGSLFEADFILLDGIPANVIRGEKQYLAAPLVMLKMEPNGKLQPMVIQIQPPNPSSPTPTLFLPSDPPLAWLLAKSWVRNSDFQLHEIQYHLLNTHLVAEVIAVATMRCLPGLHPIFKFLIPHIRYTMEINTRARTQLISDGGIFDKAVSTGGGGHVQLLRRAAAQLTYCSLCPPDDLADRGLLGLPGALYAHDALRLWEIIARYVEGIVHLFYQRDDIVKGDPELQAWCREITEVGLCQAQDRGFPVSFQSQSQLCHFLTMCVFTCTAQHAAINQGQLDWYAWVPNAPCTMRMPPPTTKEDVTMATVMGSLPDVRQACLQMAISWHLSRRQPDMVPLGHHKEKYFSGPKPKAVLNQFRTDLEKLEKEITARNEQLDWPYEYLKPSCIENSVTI
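Hydroperoxide product was detected by ferrous iron/xylenol orange as the 573 to 405 nm absorbance ratio. Arachidonic acid at 40 uM (final) was turned over for 30 min at room temperature by 150 nM human 12hLO, pH 7.0 Hepes buffer, after 15 min compound preincubation.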
HT1080 IDH1KD tx = toxicity to HT-1080 IDH1 knockdown cells (counter line); HT-1080 IDH1 knockdown viability, ATP luminescence, 48 h; 360,000 compounds, 2% hits; Potency, µM (series often up to 46.1 µM), hits mostly cytotoxic
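In this qHTS, HT-1080 cells depleted of IDH1 are exposed for 48 h at 37 °C to compound titrations. Toxicity is scored from CellTiter-Glo luminescence, with DMSO as full viability and medium alone as none.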
DT40 TDP1 CPT = growth inhibition of DT40 Tdp1-/-;hTDP1 cells with camptothecin (screen for TDP1 inhibitors) | chicken DT40 Tdp1-/-;hTDP1 cells + 20 nM CPT, ATP luminescence, 48 h | Potency, µM (doses to about 46.2 µM), most hits filed as inhibitors | 420,000 compounds, 12% hits | AID 686979; also: nearly all actives have a fitted effect of over 55% in size
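Chicken DT40 Tdp1-/- cells stably complemented with human TDP1 were seeded at 400 cells/well in medium containing 20 nM camptothecin, exposed to pin-transferred compounds, and grown at 37 °C for at least 48 hr. Viability was read as ATP luminescence.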
TDP1 cell noCPT = qHTS for Inhibitors of human tyrosyl-DNA phosphodiesterase 1 (TDP1): qHTS in cells in absence of CPT; DT40 Tdp1-/- hTDP1 cells, no CPT, ATP luminescence, 48 h; Potency, µM (top dose mostly 46.2 µM), actives largely listed as inhibitors; 420,000 compounds, 15% hits; also: nearly all actives have a fitted effect of over 55% in size
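Luminescent ATP content (CellTiter-Glo) served as the growth readout. Knockout chicken DT40 cells expressing human TDP1 were exposed to compounds without camptothecin for a minimum 48 hr at 37 °C.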
IL-1B inflam inh = inhibitors of inflammasome signaling (IL-1 beta secretion); THP-1 LPS/ATP IL-1B secretion, AlphaLISA, 16 h; active compounds read low; activity change, % at 57.5 µM; 360,000 compounds, 4.7% hits; AID 743279; in the data active = activity change below about -50%; inconclusive = mostly about -30% to -49%
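Secreted IL-1B measured by AlphaLISA bead assay after 16 h compound exposure of THP-1 cells; compounds (final up to 57.5 uM) added 1 h before LPS (250 ng/mL) and ATP (1.25 mM) stimulation; lower signal means less secretion.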
A number is an active result; i = inactive; ? = inconclusive; nt = no result shown; ! = not active in a repeat; [ ] = remark or other dose. Shown is part of a subset that was picked to be rich in hits. Unless noted, calls follow the shape of the dose curve; as a rule, active = well fitted curve in the direction sought with a large enough effect; inconclusive = small, poorly fitted or top-dose-only effect, or another doubt; inactive = no such curve, though single readings can be large; an effect the other way counts as inactive or inconclusive.

SMILES	HT1080NT lethal	12-LOX inh	HT1080 IDH1KD tx	DT40 TDP1 CPT	TDP1 cell noCPT	IL-1B inflam inh
CCCCOC(=O)c1ccc(NC(=O)c2c(O)[nH]c(=O)[nH]c2=O)cc1	i	i	i	i	i	i
O=C(CSC1c2ccccc2-c2ccccc21)N/N=C/c1ccc(C(=O)O)cc1	i	i	i	i	i	i
CN1CCOC[C@H]2CCNC[C@H]21	nt	i	nt	nt	nt	nt
COC(=O)C1=C(c2cc3ccccc3s2)C[C@@H]2CC[C@H]1N2C(=O)NC1CC1	i	i	i	?	14.6µM	i
COC(=O)C1=C(c2ccc(F)cc2F)C[C@@H]2CC[C@H]1N2C(=O)NCc1ccc(F)cc1	i	?	i	?	?	i
C[C@H]1CC[C@]2(NC1)O[C@H]1C[C@H]3[C@@H]4CC[C@H]5C[C@@H](O[C@@H]6O[C@H](CO)[C@H](O[C@@H]7O[C@H](CO)[C@@H](O)[C@H](O[C@@H]8OC[C@@H](O)[C@H](O)[C@H]8O)[C@H]7O[C@@H]7O[C@H](CO)[C@@H](O)[C@H](O)[C@H]7O)[C@H](O)[C@H]6O)CC[C@]5(C)[C@H]4CC[C@]3(C)[C@H]1[C@@H]2C	nt	nt	nt	1.9µM	1.7µM	nt
N[C@H](CCP(=O)(O)O)C(=O)O	nt	3.5µM!	nt	i	i	nt
CN(C)CCCC(=O)N1C2CCC1CN(Cc1cccnc1)C2	nt	i[6.33 µM]	nt	nt	nt	nt
CC1Cc2cc(S(=O)(=O)N(Cc3ccccc3)C(C)C)ccc2N1C(=O)C1CCC1 (stereo not drawn)	nt	i	nt	?	21µM	nt
CCOC(=O)c1cnc2c(ccc3ccccc32)c1Nc1ccc(N(C)C)cc1	nt	?	nt	15µM	?	nt
CCOC(=O)c1c(C)n(COCCO)c2ccc(O)cc12	i	i	i	i	i	i
COC(=O)C1=C(c2cc3ccccc3o2)C[C@@H]2CC[C@H]1N2C(=O)NCc1ccc(F)cc1	i	?	?	?	nt	i
C#CCC(Cc1cnc2nc(N)nc(N)c2n1)c1ccc(C(=O)N[C@@H](CCC(=O)O)C(=O)O)cc1 (stereo partly drawn)	nt	i	nt	0.034µM	0.024µM	nt
COC(=O)C1=C(c2ccc(Cl)c(C(F)(F)F)c2)C[C@@H]2CC[C@H]1N2C(=O)N1CCC(O)(c2ccc(Cl)cc2)CC1	?	i	?	?	?	-83
COc1ccc(CN2CCN(C(=O)Cc3ccccc3)CC2)cc1OC	i	?	i	i	i	i
COc1ccc(-c2[nH]ncc2CNC(C)Cc2ccsc2)c(F)c1 (stereo not drawn)	i	i	i	?	?	i
O=C(NCc1c(-n2cccc2)sc2c1CCCC2)Nc1cccc(C(F)(F)F)c1	nt	i	nt	4.11µM	4.11µM	nt
CCCCCCn1c(=O)c(C(=O)Nc2nc(CC(=O)OCC)cs2)c(O)c2ccccc21	i	i	i	3.66µM	3.66µM	i
Brc1ccccc1	i	i	i	i	i	i
O=C1OCC2(CCN(Cc3ccn[nH]3)C2)N1c1ccncc1 (stereo not drawn)	nt	i	nt	nt	nt	nt
COC(=O)C1=C(c2ccc(OCc3ccccc3)cc2)C[C@@H]2CC[C@H]1N2C(=O)NCc1ccccc1C(F)(F)F	i	?	i	16µM	12µM	i
Cc1noc(C)c1COc1ccc(CC(=O)N2CCN(CC(=O)N3CCCC3)CC2)cc1	nt	i	nt	nt	nt	nt
CN(C)c1ccc(C(=O)NC[C@H]2C[C@@H]3CCN2C[C@@H]3CN2CCN(c3ccccn3)CC2)cc1	nt	i	nt	nt	nt	nt
O=C(c1ccco1)N1[C@H]2CC[C@@H]1c1cnc(-c3ccc(F)cc3)nc1C2	nt	i	nt	nt	nt	nt
O=C(NN=Cc1ccc(O)c(O)c1)c1ccccc1	i	nt	i	23µM	23µM	i
SMILES	HT1080NT lethal	12-LOX inh	HT1080 IDH1KD tx	DT40 TDP1 CPT	TDP1 cell noCPT	IL-1B inflam inh
O=C(Nc1cccc2ccccc12)c1nn(C23CC4CC(CC(C4)C2)C3)cc1Br	i	i	i	23µM	16µM	i
COC(=O)C1=C(c2cc3ccccc3s2)C[C@@H]2CC[C@H]1N2C(=O)N1CCC(C)CC1	i	i	i	5.17µM	2.59µM	i
CC[N+](C)(CC)CCCCOc1ccc2c(c1)C(=O)c1cc(OCCCC[N+](C)(CC)CC)ccc1-2	i	?	i	?	29.1µM	i
CCn1c(=O)oc2cc(NC(=O)CCl)ccc21	8.2µM	i	5.2µM	12µM	15µM	-100
CCOc1ccccc1C(=O)N1CCC2(CC1)c1nccn1-c1ccccc1CN2C	nt	i	nt	nt	nt	nt
NCCc1cccs1	nt	i	nt	nt	nt	nt
COC(=O)C1=C(c2cc3ccccc3o2)C[C@@H]2CC[C@H]1N2C(=O)NCc1cccc2ccccc12	i	i	i	?	16µM	i
CCCCN1C(=O)/C(=C\c2ccco2)C(=O)N(CCc2ccccc2)C1=O	i	?	i	?	i	i
CCc1ccc(CN2CCN(Cc3ccc(SC)cc3)CC2)cc1	?	?	?	?	20.6µM	-90.6
CC[C@H]1CN2CC[C@H]1C[C@@H]2CNC(=O)Nc1ccc(C(C)=O)cc1	nt	i	nt	nt	nt	nt
CNCC(N)C(=O)O (stereo not drawn)	nt	i	nt	nt	nt	nt
O=c1ccc(-c2cccs2)c2n1C[C@H]1C[C@@H]2CN(S(=O)(=O)c2cccc(C(F)(F)F)c2)C1	nt	i	nt	nt	nt	nt
O=S1(=O)N(CCN2CC=C(c3c[nH]c4cc(F)ccc34)CC2)c2cccc3c2N1CCC3	13µM	?	16.4µM	9.2µM	16.4µM	-58.8
COc1ccccc1N1CCN(Cc2ccc(SC)cc2)CC1	i	i	i	16.4µM	20.6µM	i
COC1=CC(=O)[C@]2(C=C1OC)OC[C@@H]1Oc3c(ccc4c3C=CC(C)(C)O4)C(=O)[C@@H]12	i	i	i	0.29µM	0.21µM	i
O=C(c1ccc(C(F)(F)F)cc1)N1CCN(Cc2ccccc2)CC1	nt	i	nt	nt	nt	nt
CN(C)c1nc2c(c(N3C[C@H]4CNC[C@@]4(C(=O)O)C3)n1)CCCC2	nt	i	nt	nt	nt	nt
O=C(Cc1ccc(Cl)c(Cl)c1)N1CCCC[C@H]1CN1CCCC1	nt	i	nt	27µM	27µM	nt
COC(=O)C1=C(c2ccccc2)C[C@@H]2CC[C@H]1N2C(=O)N1CCC(O)CC1	i	i	i	i	i	i
CC(C)OP(=O)(OC(C)C)C(Nc1ccccc1)c1ccccc1C(F)(F)F (stereo not drawn)	i	i	i	?	?	i
Cn1nc(-c2ccc(F)cc2)cc1[C@H]1CN2CC[C@H]1C[C@@H]2CNS(=O)(=O)c1cccs1	nt	i	nt	nt	nt	nt
Cc1c(Cl)ccc2sc(N3CCN(C(=O)CCS(=O)(=O)c4ccc(F)cc4)CC3)nc12	nt	i	nt	0.581µM	0.461µM	nt
O=P(N1CC1)(N1CC1)N1CCc2ccccc21	?	i	i	7.3µM	8.2µM	i
CC(C)[C@H](CO)Nc1nc(Nc2cccc(Cl)c2)c2ncn(C(C)C)c2n1	nt	i	nt	9.4µM	9.4µM	nt
COc1ccc2[nH]c(C)c(CCN3CCC(=O)C(C)C3C)c2c1 (stereo not drawn)	i	?	i	i	i	i
c1cc(CNCCc2ccc3c(c2)OCO3)ccn1	i	?	i	i	i	i
N#Cc1cnn2c(C(F)F)cc(-c3ccc(F)cc3)nc12	nt	i	nt	nt	nt	nt
Fc1ccc(C(OCCN2CCN(C/C=C/c3ccccc3)CC2)c2ccc(F)cc2)cc1	nt	?	nt	5.2µM	3.3µM	nt
